Only some compounds are listed: those with a hit (about 4.1% of all), similar ones and a draw of the others.
DAX1 inh-1: inhibitors of DAX1 repression of SF-1 activated StAR promoter; HEK293T StAR-luciferase reporter, SF-1/DAX-1 repression relief; inhibition, % at 6.8 µM; actives 1.1% (n = 370,000); AID 652010;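 active = inhibition above the mean over all tested compounds plus 3 SD, cut at about 3.6% in these data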;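 also: 0% = DAX-1 cells with DMSO and 100% = cells lacking DAX-1 with DMSO; higher inhibition means more luminescence from relief of DAX-1 repression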
hgDAF-12 ag: activates the H. glycines DAF-12 receptor ligand-binding domain; actives 1.8% (n = 370,000); activation, % at 6.8 µM; HEK293 GAL4-hgDAF12 UAS-luciferase reporter, agonist luminescence; normalized to butyrate control;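 active = activation above a cutoff set at the mean of all screened compounds plus 3 SD, cut at about 10% in these data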;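 also: 0% = DMSO wells and 100% = sodium butyrate wells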
hcDAF12 agonist: H. contortus DAF-12 activation, primary screen | activation, % at 6.8 µM | AID 652067 | actives 1.4% (n = 370,000) | HEK293 hcDAF-12 lit1-tk-luc reporter, luminescence; 0% DMSO, 100% Δ7-dafachronic acid;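 active = activation above the mean of all tested compounds plus 3 SD, cut at about 5.5% in these data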;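 also: 100% = response to 3 µM Δ7-dafachronic acid high control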
ssDAF12 agonist: activates DAF-12 receptor from parasite S. stercoralis; HEK293 ssDAF-12/GRIP1 lit1-tk-luc reporter, luminescence; % of 3 µM dafachronic acid response; activation, % at 6.8 µM; actives 1% (n = 370,000); AID 652126;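 active = activation above the mean over all tested compounds plus 3 SD, cut at about 0.9% in these data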;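 also: 0% = DMSO-only wells and 100% = 3 µM delta7-dafachronic acid wells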
DAX1 inh-2: inhibits human nuclear receptor DAX1; P51843; HEK293 Gal4-DAX1 luciferase reporter, luminescence; inhibition, % at 6.75 µM; actives 0.99% (n = 340,000); AID 504766;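 active = inhibition above the mean over all tested compounds plus 3 SD, cut at about 4.2% in these data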;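 also: 0% = DAX1-transfected cells with DMSO and 100% = empty-vector control cells with DMSO; inhibition shows as a rise in luminescence from relieved DAX1 repression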
Target sequence (P51843 207-470 limits assumed): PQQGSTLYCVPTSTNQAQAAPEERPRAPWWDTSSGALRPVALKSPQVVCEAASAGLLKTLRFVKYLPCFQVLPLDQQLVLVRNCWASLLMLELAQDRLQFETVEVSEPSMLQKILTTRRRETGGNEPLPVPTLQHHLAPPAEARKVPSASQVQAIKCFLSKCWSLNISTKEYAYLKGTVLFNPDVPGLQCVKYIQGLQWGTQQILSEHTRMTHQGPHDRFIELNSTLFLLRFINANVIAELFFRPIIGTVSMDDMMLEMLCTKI
* hit, by the source's call; . = no result given.

SMILES	DAX1 inh-1	hgDAF-12 ag	hcDAF12 agonist	ssDAF12 agonist	DAX1 inh-2
Cc1cc(C)c(C#N)c(SCc2nc3ccccc3c(=O)[nH]2)n1	2	10	3	1	0
CC1(C)CC2CC(C)(CN2C(=O)c2ccc([N+](=O)[O-])cc2)C1 (centres undefined)	-1	-3	-1	-1	-2
COc1cc(/C=N/N2CCOCC2)ccc1OCc1ccc(Cl)cc1	3	10	3	-1	1
Cn1cccc1C=NNC(=O)c1cc(-c2ccc(Cl)cc2)n[nH]1	0	4	-1	-1	.
COC(=O)C[C@@H]1CC[C@H](NC(=O)c2ccc3c(c2)OCO3)[C@@H](CO)O1	1	2	1	0	.
Cc1cc(NC(=O)CSc2nnc(Cc3ccccc3)o2)no1	0	0	-1	-1	5.1*
Cc1cc(NC(=O)c2cc(C)on2)no1	-1	0	3	0	0
O=C(NC1CCCC1)C(C1CC1)n1c(C2CC2)nc2ccccc21 (centres undefined)	2	5	1	1.6*	.
Oc1ccc(-c2csc(-c3cccnc3)n2)cc1O	1	13*	0	0	1
CCOc1ccc2nc(-c3ccccc3)[nH]c2c1	0	12*	5	0	-2
COc1ccc(/C=N/S(=O)(=O)c2cccs2)cc1	0	1	-1	3.0*	0
NNC(=O)c1ccc2c(c1)S(=O)(=O)NNC2=O	0	11*	2	0	-1
C[C@@H]1CN([C@H](C)CO)C(=O)CCCn2cc(nn2)CO[C@H]1CN(C)C(=O)Oc1ccccc1	-1	-2	-1	-1	.
COC(=O)C12OCC34C(CC5C(C)=C(O)C(=O)CC5(C)C3C(O)C1O)OC(=O)C(OC(=O)C=C(C)C)C24 (centres undefined)	-7	-18	-6	-3	-7
COC(=O)C1=C(C)N(Cc2cccc(C(F)(F)F)c2)C(=NCc2cc(OC)c(OC)c(OC)c2)NC1c1ccc(Cl)cc1 (centres undefined)	1	1	-1	-1	.
CCCCNC(=O)c1cc2c(=O)n3cccc(C)c3nc2s1	0	-2	-3	-1	0
O=C1CCC(C(=O)NCCN2C(=O)S/C(=C\c3cccnc3)C2=O)=NN1	0	1	-1	1.2*	0
O=C(NC(CC1=CCCCC1)c1ccccc1)C(F)(F)F (centres undefined)	1	1	3	-1	.
O=c1[nH]c2ccccc2c(O)c1Cc1ccccc1	-1	-2	-2	-1	4.7*
Cc1cc(Br)c(NC(=O)Cn2c([N+](=O)[O-])cnc2C)cc1C	0	-2	-1	-1	-1
N=c1ccn(O)cc1CCc1ccccc1	2	0	2	-2	5.8*
Cc1ccc(S(=O)(=O)CC(=O)N2CCN(c3ccc(F)cc3)CC2)cc1	-1	-3	-4	-1	1
c1ccc(Cc2nc3ccccc3s2)cc1	-1	8	5.8*	0	2
CCN(CC)c1ccc(N=C2C=CC(=O)C=C2NC(C)=O)cc1	3.9*	8	3	0	.
Cc1ccc(S(=O)(=O)N2CCN(CC(=O)NCC3(N4CCOCC4)CCCCC3)CC2)cc1	1	0	2	-1	-1
SMILES	DAX1 inh-1	hgDAF-12 ag	hcDAF12 agonist	ssDAF12 agonist	DAX1 inh-2
CC(C)C[C@@H]1COc2cc(Br)ccc2S(=O)(=O)N1Cc1cn(Cc2ccc(C(F)(F)F)cc2)nn1	0	1	-2	-2	.
Cc1cc(/C=C2\C(=O)NN(c3ccccc3)C2=O)c(C)n1-c1ccccc1O	0	-4	-1	-1	5.4*
CCC1CCC/C1=N\NC(=O)c1ccccc1Cl (centres undefined)	0	3	0	0	.
O=C(Cn1ccc(=O)[nH]c1=O)Nc1nccs1	-1	3	2	-1	0
Cc1ccc(C2=NN(CC(=O)NCc3ccccn3)C(=O)CC2)cc1	0	-1	1	0	0
CC(C)NC(=O)N[C@H]1C[C@@H]2O[C@@H](CO)CC[C@@H]2O[C@@H]1CCc1ccc(-c2ccc(F)cc2)cc1	1	-1	-2	-1	.
CC(OC(=O)Cn1cnc2c1c(=O)n(C)c(=O)n2C)C(=O)c1ccccc1 (centres undefined)	1	-2	-1	-1	2
C=CCSC1=NN2CCS(=O)(=O)N=C2S1	0	2	-1	-1	2
Cc1c(C(=O)NCC2CCCO2)oc2ccc(Br)cc12 (centres undefined)	3.8*	5	1	0	2
Cc1cccc(NC(=O)c2n[nH]c([N+](=O)[O-])c2Br)c1C	3.6*	11*	3	1	0
COc1ccc(OC)c(-c2nnc(SCC(=O)NC3CCCCC3)o2)c1	-1	2	-2	-1	1
O=c1ccn2c(n1)OC1CC2OC1COC(c1ccccc1)(c1ccccc1)c1ccccc1 (centres undefined)	0	-5	-2	-1	.
O=C(CNS(=O)(=O)c1c(Cl)cccc1Cl)N1CCCCCC1	1	7	2	1.0*	3
O=C(C(c1ccccc1)C(O)c1ccccc1)N1CCOCC1 (centres undefined)	0	5	-1	0	0
O=C(CSc1nnc(-c2ccccn2)o1)Nc1ccccc1Cl	2	11*	2	0	0
Cn1nnc2c(NCc3ccco3)nccc21	0	1	-1	-2	1
COC(=O)C1=C(C)N(c2ccc(OC)cc2)C(C)=C(C(=O)OC)C1c1ccccc1	0	0	1	0	4.9*
Cc1ccc(F)c([C@H]2C3C=CCC(c4ccccc4)C3C(=O)N2Cc2ccccc2)c1 (some centres undefined)	0	-2	-2	-2	0
COc1cccc(/C=N/Nc2ccc(Cl)nn2)c1OC	-1	2	-1	-1	5.6*
Cc1ccc(-c2nnc(-c3ccccc3)o2)cc1	3	12*	4	0	1
COc1cc(C)ccc1S(=O)(=O)NC(=O)C1(C)CCN1C(=O)Cc1ccc(C(C)(C)C)cc1 (centres undefined)	0	-1	1	-1	.
CC(=O)Nc1ccc(Nc2nc(C)nc3c2oc2ccccc23)cc1	0	-4	0	-2	-1
O=C(C1CCC(CNc2c(N3CCCCC3)c(=O)c2=O)CC1)N1CCCC1 (centres undefined)	0	-1	0	0	5.5*
CC(C)NC(=S)NC(=O)c1ccc(Cl)cc1Cl	1	4	5.7*	0	-1
O=C(Nc1cccc2ccccc12)c1ccc([N+](=O)[O-])cc1	0	1	-2	-1	-1
O=C(OCC#CCSc1nnc(-c2cccc3ccccc23)o1)c1cc(F)c(F)c(F)c1	.	-2	-2	-2	.
O=C(Nc1ccccc1)C1CCCCC1	0	0	-1	-1	0

High-throughput results from PubChem.
